PLAP activator: activates human placental alkaline phosphatase | actives 1.2% (n = 96,000) | purified PLAP enzyme, luminescent substrate read-out; hits give high values | activation fold at 20 µM; in the data active = activation fold above about 2
Cav32 inh: inhibitors of human Cav3.2 T-type calcium channel; O95180; Cav3.2-expressing cells, Fluo-4 calcium fluorescence FDSS; hits give low values; B-score at 10 µM; actives 4% (n = 100,000);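 active = single-dose well whose peak fluorescence ratio is a statistical outlier from its plate by either plate-standardised score or position-corrected B-score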
DAT uptake mod: changed human dopamine transporter uptake under cocaine IC80. LLC-PK1 hDAT cells, [14C]-dopamine uptake with cocaine IC80; actives deviate in either direction. B-score at 10 µM. actives 1.3% (n = 110,000). AID 449768;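 active = Z score or B-score, a plate-position-corrected score, falls beyond the plate's 99.7% confidence bounds, in either direction; inactive = both scores lie inside the 99.7% bounds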;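 also: scored against the spread of the other compound wells on the same plate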
Target sequence (Q01959 whole entry, looked up): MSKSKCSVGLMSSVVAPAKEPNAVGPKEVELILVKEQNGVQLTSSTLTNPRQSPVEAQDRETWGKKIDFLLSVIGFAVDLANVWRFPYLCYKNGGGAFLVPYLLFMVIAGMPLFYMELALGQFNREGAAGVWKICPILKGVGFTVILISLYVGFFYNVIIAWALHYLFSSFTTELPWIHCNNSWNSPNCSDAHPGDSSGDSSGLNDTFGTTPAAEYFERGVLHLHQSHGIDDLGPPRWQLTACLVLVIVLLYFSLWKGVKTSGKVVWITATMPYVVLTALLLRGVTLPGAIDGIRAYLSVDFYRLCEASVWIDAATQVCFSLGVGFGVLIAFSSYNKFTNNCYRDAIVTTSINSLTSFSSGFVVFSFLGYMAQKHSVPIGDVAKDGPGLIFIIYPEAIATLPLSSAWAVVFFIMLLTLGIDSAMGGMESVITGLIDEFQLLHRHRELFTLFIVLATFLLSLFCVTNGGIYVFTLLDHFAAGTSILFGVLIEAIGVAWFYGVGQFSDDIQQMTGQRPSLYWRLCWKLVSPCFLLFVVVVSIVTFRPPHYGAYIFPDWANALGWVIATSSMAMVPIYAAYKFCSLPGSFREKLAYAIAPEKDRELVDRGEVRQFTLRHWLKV
PostGolgi yeast: growth inhibition of a yeast mutant, post-Golgi transport screen; AID 739; post-Golgi transport phenotypic cell assay; actives 0.9% (n = 98,000); inhibition, % at 10 µM;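 also: yeast cells grown in 1536-well plates; yeast grown about 18 h at 30C before absorbance read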
PostGolgi ctrl: growth of the yeast control strain, post-Golgi counter-screen. AID 738. inhibition, % at 10 µM. actives 5% (n = 98,000). efflux-deficient yeast background strain, growth absorbance A615, 16 h
Starred values were filed as active, the others as inactive; . = not tested or not shown. Most compounds without a hit are left out; they make up all but 9.6% or so of the library. Rule as the data show it, unless noted: active = inhibition above about 30%; inactive = the rest.

SMILES	PLAP activator	Cav32 inh	DAT uptake mod	PostGolgi yeast	PostGolgi ctrl
Clc1ccc(CSc2nnc(-c3c[nH]c4ccccc34)o2)cc1	0.9	0.56	-0.87	-8	27
COc1ccc(NC(=O)CN2CCN(Cc3ccc4c(c3)OCO4)CC2)cc1OC	1.7	0.94	1	10	1
O=C(Nc1ccncc1)c1cccc(F)c1	0.8	-0.38	-0.028	16	32*
C/C=C/Cn1c(SC)nc2c1c(=O)[nH]c(=O)n2C	1.1	-0.0013	-0.58	-11	-7
CCc1ccc(C(=O)COC(=O)C(Cc2ccccc2)NC(=O)c2ccc(Cl)cc2)cc1 (stereo not given)	1.1	-4.8*	1	10	5
Cc1ccc(C)c(NS(=O)(=O)c2cc(C(=O)Nc3ccccc3-c3ccccc3)ccc2Cl)c1	1.1	-3.7	0.47	-4	13
COCCN1C(=O)N[C@@H](c2ccccc2)[C@H](C(=O)OC)[C@H]1C	.	-1	-0.46	.	.
O=C(CCC(=O)c1cccs1)Nc1ccc(F)c(F)c1F	1	0.49	0.024	-3	14
O=C(CSc1nnc(NC(=O)CN2CCOCC2)s1)Nc1ccccc1	1	-0.78	-0.52	0	21
COCCn1c(SCCCC(=O)c2ccc(Br)cc2)nnc1-c1ccncc1	1.5	.	.	-10	36*
CCC1CCCCN1Cc1ccc(OC)c(C)c1C (stereo not given)	0.9	-0.038	-0.015	-2	-1
O=C(Cc1cn2ccsc2n1)Nc1nc2c(s1)CN(Cc1ccccc1)CC2	1.7	0.036	0.27	4	-2
CCN(CC)C(=O)Oc1ccc2c(=O)c(-c3ccc(OC)cc3)c(C)oc2c1	1.4	-0.61	3.2*	7	6
COc1cc(/C=N/N=C(/N)c2nonc2N)cc(Br)c1OCc1cccc(C)c1	0.6	-2.4	-0.047	-9	33*
CCn1c(SCC(=O)N2CCN(c3ccccc3)CC2)nnc1-c1c[nH]c2ccccc12	1.5	-1.8	2.5	1	0
COc1ccc(-c2cc(-c3cc(OC)ccc3O)[nH]n2)cc1	2.3*	-4.5*	-0.045	-2	28
CCN(CC)c1ccc(C2CC(=O)Nc3cc(OC)c(OC)cc32)cc1 (stereo not given)	1.1	0.34	2.4*	-7	3
COc1ccc(-c2cc(-c3cc(F)ccc3O)[nH]n2)cc1OC	1.2	0.78	-1.1	2	30*
CCOC(=O)C1=C(C)N=C2SCCC(=O)N2[C@@H]1/C=C/c1ccccc1	1.1	-4.8*	0.035	4	22
CC1(c2ccccc2)CC(C)(C)N2C(=O)C3(C(C#N)=C(N)Oc4cc(O)ccc43)c3cccc1c32 (stereo not given)	1.7	-4.9*	0.62	-3	20
CC(C)[C@H](N)c1nnc(SCC(=O)c2ccc(Cl)cc2)o1	0.9	-0.04	1.2	-10	6
O=C(CCn1nc(-c2ccc(Cl)cc2)c2ccccc2c1=O)NCCN1CCOCC1	1.5	0.72	-0.19	-3	12
COc1ccc(/C(O)=C/C(=O)C(=O)NNC(=O)C(O)(c2ccccc2)c2ccccc2)cc1	1.1	-9.7*	-0.21	9	2
Cn1nnnc1SCC(=O)Nc1ccccc1Cl	1	0.12	0.74	-2	4
Fc1ccc(COc2ccc(/C=N/n3cnnc3)cc2)cc1	1.1	1.2	-0.022	10	35*
SMILES	PLAP activator	Cav32 inh	DAT uptake mod	PostGolgi yeast	PostGolgi ctrl
CCN(CC)S(=O)(=O)c1ccc(N=Nc2c(C)[nH]n(C(N)=S)c2=O)cc1	.	0.28	-3*	.	.
COc1ccc(Cn2c(SCc3ccccc3C)nc3cc(OC)c(OC)cc3c2=N)cc1	1.2	0.061	0.96	-1	67*
CC(C)(C)Cc1nc(-c2ccccn2)no1	0.8	0.53	1	20	9
O=C(CCSc1nc(-c2ccco2)cc(C(F)(F)F)n1)Nc1ccc2c(c1)OCO2	0.9	-5.7*	-0.4	0	21
COc1ccc(NS(=O)(=O)c2ccc(OC)c(OC)c2)cc1OC	.	0.2	0.99	2	7
C=C(C)COc1ccc(-c2[nH]ncc2-c2ccccc2OC)c(O)c1	2.5*	-3.4	0.18	54*	52*
OC(COc1ccc2c(c1)CCC2)CN1CCN(c2ccccc2F)CC1 (stereo not given)	1	-2.9	0.5	0	21
CCCn1c(N2CCN(CC(=O)c3c(C)n(C)c4ccccc34)CC2)nc2c1c(=O)[nH]c(=O)n2C	1.5	3.1*	2.8*	-5	16
Cc1ccc(S(=O)(=O)N(C)c2ccc(C(=O)N3CCN(Cc4ccc5c(c4)OCO5)CC3)cc2)cc1	2*	-3.2	0.57	-10	6
Cc1ccc(Sc2nc3c(c(=O)[nH]c(=O)n3C)n2CCc2ccccc2)cc1	1.4	-0.052	0.065	-15	35*
CC(C)N(Cc1nc(-c2ccccc2)no1)C(=O)COc1ccccc1	1.5	-1.9	0.081	0	12
COc1ccc(S(=O)(=O)Nc2ccc(F)c(F)c2)cc1Cl	1.3	-3.8	-0.69	11	9
Cc1cc(C(=O)CN(Cc2ccc(F)cc2)S(=O)(=O)c2ccc3c(c2)OCCO3)c(C)n1C	1.4	-2.9*	0.87	20	5
COc1ccc(OC)c(CN2CCN(C(=O)c3cccc4ccccc34)CC2)c1	1.8	0.19	0.4	3	34*
COc1ccc(C2CC(=O)N3C(=C2C#N)SCC3(O)c2ccccc2)cc1 (stereo not given)	1.1	-6*	-0.33	-3	7
CNc1cc(-n2nc(C)cc2-c2ccccc2)ncn1	1.2	1.4	0.26	-2	0
COc1cc(-c2cc(C(=O)N3CCN(c4ccccn4)CC3)c3ccccc3n2)cc(OC)c1OC	.	-0.013	3.7*	-4	1
COc1cc(/C=C(/C(=O)c2cccs2)c2nc3ccccc3[nH]2)ccc1O	0.7	-2.3	-0.85	2	6
CC(C)C(NS(=O)(=O)c1ccc2c(c1)oc(=O)n2C)C(=O)N1CCN(Cc2ccccc2)CC1 (stereo not given)	1.6	0.58	-1	-3	6
Nc1c(Cl)cc(-c2csc(N3CCCC3c3nc4cc(Cl)c(N5CCCCC5)cc4n3CCCO)n2)cc1Cl (stereo not given)	.	2	1	.	.
Nc1c(C(=O)NCCN2CCOCC2)c2nc3ccccc3nc2n1-c1cccc(F)c1	2*	-0.99	0.64	3	8
O=C1c2ccccc2C(=O)N1CC1c2ccccc2CCN1C(=O)C1CCCCC1 (stereo not given)	1.4	-2.5	0.011	13	6
COc1cccc(-c2cc(N)nn2C(=O)Nc2ccc(Cl)cc2)c1	1.2	-0.48	0.23	5	15
Cc1ccccc1-c1nnc2s/c(=C\c3ccc(N(C)C)cc3)c(=O)n12	0.8	.	.	.	.
CCCCc1c(C)c2cc(C)ccc2[nH]c1=O	0.8	0.098	1	-3	33*
Cc1ccc2c(C)nc(Nc3nc(CSc4nnc(C)s4)cc(=O)[nH]3)nc2c1	1.1	1.4	-0.034	0	18
CCc1cc2c(=O)c(-c3nc4ccccc4[nH]3)coc2cc1OC(=O)N1CCOCC1	1	.	-0.13	31*	3
